Results taken from PubChem BioAssay (NCI).
The panel holds about 79,000 compounds, 15% with a hit somewhere; the sample as a whole holds those more often. Cut-off read from the data, not from the text of the source: active = growth inhibition above about 70%; inactive = the rest.

Columns and labels:
[1] = NCI Yeast Anticancer Drug Screen. Data for the rad50 strain (AID 155);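 note: 0% = growth of vehicle-only cultures of the same strain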; details: S. cerevisiae rad50 strain growth inhibition; at 50.0 µM; active compounds read high
How it was run: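 Yeast carrying a defined DNA repair defect were exposed to test compounds, and growth was compared with vehicle-treated controls to give percent inhibition.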

[2] = NCI Yeast Anticancer Drug Screen. Data for the mec2-1 strain (AID 157); details: S. cerevisiae mec2-1 strain, at 50.0 µM, active compounds read high
How it was run: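 Using mec2-1 yeast: add compound, measure growth, express inhibition versus vehicle-treated cultures.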

[3] = NCI Yeast Anticancer Drug Screen. Data for the sgs1 mgt1 strain (AID 161);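 note: 0% = growth of cultures given vehicle only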; details: S. cerevisiae sgs1 mgt1 strain, at 50.0 µM, active compounds read high
How it was run: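 Compounds are added to genetically altered yeast, and growth is compared with cultures given vehicle alone to give percent inhibition.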

[4] = NCI Yeast Anticancer Drug Screen. Data for the cln2 rad14 strain (AID 165);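 note: 0% = growth equal to vehicle treated cultures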; details: S. cerevisiae cln2 rad14 strain, at 50.0 µM, active compounds read high
How it was run: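 Yeast strain cln2 rad14, bearing defects in cell cycle control and DNA repair, serves as the test system; values reflect growth inhibition compared with vehicle.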

[5] = NCI Yeast Anticancer Drug Screen. Data for the bub3 strain (AID 167); details: S. cerevisiae bub3 mutant strain, at 50.0 µM, active compounds read high
How it was run: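 Compounds were applied to a genetically altered yeast strain carrying a cell-cycle control defect. Growth inhibition was scored against vehicle-treated controls.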

[6] = NCI Yeast Anticancer Drug Screen. Data for the mlh1 rad18 strain (AID 175); details: S. cerevisiae mlh1 rad18 strain growth inhibition; at 50.0 µM; active compounds read high
How it was run: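 Steps: expose repair-defective yeast to compound; measure growth; express inhibition against vehicle-treated controls.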

Measured: growth inhibition

O=C(Cn1c(-c2ccccc2)cc2ccccc21)N1CCOCC1
inactive: [1] -0.45% | [2] -32.9% | [3] -39% | [4] -18.1% | [5] 1.65% | [6] -28.1%

O=C1CCC(=O)c2cc(Br)ccc2N1
inactive: [1] 25.8% | [2] 11.8% | [3] 2.85% | [4] 13% | [5] 46.2% | [6] 23.1%

CCC1(c2ccccc2)NC(=O)N(N)C1=O (stereo not given)
inactive: [1] 0.4% | [2] 28.5% | [3] -8.8% | [4] 9.05% | [5] -0.75% | [6] 1.85%

Nc1ccccc1/C=C/c1ccnc2ccccc12
inactive: [1] 3.7% | [2] 2.55% | [3] 23.6% | [4] 10.2% | [5] -18.1% | [6] 47.8%

O=C1CSC(c2ccccc2Br)N1c1nncs1 (stereo not given)
inactive: [1] -5.05% | [2] -5.7% | [3] 1.95% | [4] 0.9% | [5] 13.6% | [6] 7.75%

O=C1CCCC2C(O)CCC[C@H]12 (stereo not given in full)
inactive: [1] -9% | [2] -2.9% | [3] -21.8% | [4] 1% | [5] -7.7% | [6] -1.9%

C=C(CCl)CCl
inactive: [1] 42.4% | [2] 12.2% | [3] 39.1% | [4] 12.5% | [5] 46.3% | [6] 36.5%

C=C(Br)CNC(=O)Nc1ccccn1
inactive: [1] -10.2% | [2] 4.55% | [3] -3.3% | [4] -4.15% | [5] -4.85% | [6] -8.75%

COc1cc(-c2cc(=O)c3c(OC)c(OC)c(OC)cc3o2)c(OC)c(OC)c1OC
inactive: [1] 38% | [2] 10.6% | [3] 3.05% | [4] -12.9% | [5] -6.15% | [6] -36.8%

CC(=O)OCC1OC(n2nc(/C=C/c3ccccc3)c(=O)n(-c3ccccc3)c2=S)C(OC(C)=O)C(OC(C)=O)C1OC(C)=O (stereo not given)
inactive: [1] 0.1% | [2] 20.6% | [3] 8.85% | [4] -10.3% | [5] -0.45% | [6] 31.9%

CCCCCCCCCCCCCCOc1ccc(OCCCCCCCCC)cc1
inactive: [1] 38.4% | [2] -14.9% | [3] 24.1% | [4] -13.8% | [5] 3.4% | [6] -13.9%

CCCCS(=O)(=O)N(CCC)CCC
inactive: [1] 9.55% | [2] -13.6% | [3] 5.25% | [4] -18.1% | [5] -3.95% | [6] -13.3%

CCCCCCCCCCCCCCCCOc1ccc(N)cc1
inactive: [1] 11.7% | [2] 6.05% | [3] -16.3% | [4] -41.2% | [5] 19% | [6] 1.1%

Cc1ccc(-c2oc3ccccc3c(=O)c2O)cc1
inactive: [1] 22.9% | [2] -9.9% | [3] 2.1% | [4] -5.3% | [5] 5.45% | [6] 7.65%

CCCCCCCCN1N=CC(CC)C1CCC (stereo not given)
inactive: [1] 3.15% | [2] -11.8% | [3] 6.5% | [4] 11.3% | [5] -0.8% | [6] 1.45%

CN(C)CCCn1ncc(Sc2cc([N+](=O)[O-])ccc2N)c(Cl)c1=O
inactive: [1] 2.9% | [2] -6.35% | [3] -12.3% | [4] -8.25% | [5] -5.55% | [6] -6.9%

Cc1ccc(NC(=O)NC23CC4CC(CC(F)(C4)C2)C3)cc1
inactive: [1] 20.1% | [2] 4.45% | [3] -34% | [4] 0.25% | [5] -3.65% | [6] -12.3%

COc1ccc(Cl)cc1NC(=O)Nc1cc(C)ccc1Cl
inactive: [1] -8.35% | [2] 25.8% | [3] 27.4% | [4] -25.2% | [5] 28.8% | [6] 9.9%

CCCN=C(NNC(N)=O)C(C)=O
inactive: [1] 24.9% | [2] 7.9% | [3] -4.35% | [4] 5.55% | [5] 15.7% | [6] -1.45%

CCCCCC(CC)OC(=O)Nc1cccc2ccccc12 (stereo not given)
inactive: [1] 6.05% | [2] 7.2% | [3] 10.7% | [4] -9.15% | [5] -3.35% | [6] 0.1%

CCCCCCCCCCCCCCCCCCN=C(N)N
inactive: [1] -1.55% | [2] -10.8% | [3] 12.8% | [4] 22.4% | [5] -2.25% | [6] 10.8%

O=C1CCCCC1O (stereo not given)
inactive: [1] -18.4% | [2] -50.8% | [3] -15.2% | [4] 0.05% | [5] -13.8% | [6] -26.1%

O=C(O)/C=C(/Oc1ccccc1)c1ccccc1
inactive: [1] -12.3% | [2] -7.7% | [3] -7.95% | [4] -8.7% | [5] -19.8% | [6] -3.55%

CCCC1OCC(C)(CC)CO1 (stereo not given)
inactive: [1] 27.6% | [2] -2.55% | [3] -4.9% | [4] 12% | [5] -9.65% | [6] -9.05%

CC(=O)NC(CCCCNC(=O)NCCCl)C(=O)NCc1ccccc1 (stereo not given)
inactive: [1] 3.3% | [2] -22.8% | [3] -2.85% | [4] 20.8% | [5] -12% | [6] -8.9%

Cc1ccc(S(=O)(=O)OC2C3OC(C)(C)OC3OC2C(c2cc(O)c3c(c2O)C(=O)c2ccccc2C3=O)c2cc(O)c3c(c2O)C(=O)c2ccccc2C3=O)cc1 (stereo not given)
inactive: [1] -35.5% | [2] -25.6% | [3] -11.6% | [4] -5% | [5] -8.2% | [6] -25.1%

N#CN(Cc1ccccc1)Cc1ccccc1
inactive: [1] -1.25% | [2] 23.7% | [3] 7.75% | [4] 0.6% | [5] 10.7% | [6] 4%

N#CCCCCCCCCC(=O)O
inactive: [1] -14.6% | [2] -14.4% | [3] 6.9% | [4] -18.4% | [5] -39.5% | [6] -11.5%

C#CC(CCC)NC(C)(C)C (stereo not given)
inactive: [1] 31.7% | [2] -13.9% | [3] 7.35% | [4] -10.8% | [5] 1.95% | [6] 21.3%

CC(O)C(C)NC(C)C(C)O (stereo not given)
inactive: [1] 0.4% | [2] -0.35% | [3] -30.8% | [4] 15.3% | [5] 12.1% | [6] -2.85%

Cc1nccc2scc(S(=O)(=O)O)c12
inactive: [1] 22.6% | [2] 10.5% | [3] 12.1% | [4] -12.8% | [5] -13.7% | [6] 22.7%

CCOc1ccccc1N1C(=O)CSC1=S
inactive: [1] 15.2% | [2] 14.2% | [3] 51.2% | [4] -14% | [5] 48.9% | [6] 30.2%

O=C(O)/C=C/c1ccncc1
inactive: [1] -1.7% | [2] -6.35% | [3] -7.15% | [4] 3.75% | [5] -0.3% | [6] 5.1%

CC(=O)NNc1nc(C)c(C(/C=C/c2cccc([N+](=O)[O-])c2)=N/NC(=S)NN)s1
inactive: [1] 5.85% | [2] -5% | [3] 2.2% | [4] 4.35% | [5] 12.4% | [6] 12.1%

CCc1c(C)[nH]c(C2=NCCC2)c1C
inactive: [1] -10.6% | [2] -9.6% | [3] -17.8% | [4] -1.6% | [5] -13.4% | [6] -25.1%

Cn1c(=O)oc2cc(C(=O)CSC(=S)N3CCCCCC3)ccc21
inactive: [1] -18.3% | [2] -33.1% | [3] -17.6% | [4] -14.8% | [5] -4.8% | [6] -7.6%

CCCC(CCC)C(=O)O
inactive: [1] -18% | [2] 3.45% | [3] -8.75% | [4] 7.9% | [5] -10.8% | [6] -1.05%

Cc1ccc(/C=C2\CCCC(C(NO)c3ccc(C)cc3)C2=NO)cc1 (stereo not given)
inactive: [1] -10.9% | [2] -20.2% | [3] 3.1% | [4] 1.2% | [5] -6.6% | [6] -9.25%

C[N+]1(CSC(=O)c2ccccc2)CCCCC1
inactive: [1] 1.95% | [2] 11.5% | [3] 12.3% | [4] 1.6% | [5] -9.75% | [6] 24.9%

CC(=O)OCC1OC(n2c(-c3ccccc3)c(N=Nc3ccccc3)c(C)c(C#N)c2=S)C(OC(C)=O)C(OC(C)=O)C1OC(C)=O (stereo not given)
inactive: [1] -14% | [2] -17.4% | [3] -20.2% | [4] 11.5% | [5] 2.55% | [6] 9.75%
